About 15 (0.7%) of roughly 2,200 compounds were called active. The list comes from a sample in which actives are over-represented; it also holds similar structures and randomly drawn compounds. A number with no mark means an inactive call.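 Rule for the calls: active = fitted half-maximal concentration for loss of luminescence signal no more than a set limit of log units above the top tested concentration; inconclusive = flat fit with 30 to 70% signal loss, or invalid fit; inactive = half-maximal concentration above that set limit.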

A short description of this test: inhibitors of ADP-Glo detection reagents, dose response, artefact control for GSK3beta inhibitor project, biochemical, luminescence, cell-free, homogeneous (AID 434947).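 Note: kinase-free counter screen of ADP-Glo detection reagents for GSK3beta hits.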 The following applies: 5 uM ADP.
For the compound `COc1ccc(-c2nn(-c3ccccc3)cc2N)cc1`, the EC50 is > 30 µM.
On to `c1ccc(CNc2nc(-c3cccnc3)nc3ccccc23)cc1`, for which the EC50 was > 30 µM.
As to `COc1ccc(C(=O)c2sc(Nc3ccccc3)nc2C)cc1`, the EC50 was > 30 µM.
Under `N#CCCn1cc(/C=N/O)c(-c2cccc([N+](=O)[O-])c2)n1` stands > 30 µM; under `Cc1ccccc1-c1nnc(SCc2ccc(F)cc2)o1`, > 30 µM.
Consider `CCCCn1nc(NC(=O)COC)c2cc3cc(OC)ccc3nc21`, for which the EC50 is > 30 µM.
With `NC1=NC(=Nc2ccccc2)c2ccccc21`, the EC50 was > 30 µM.
Next, `CN(C)Cc1c(O)ccc2c(=O)c(-c3ccccc3)c(C(F)(F)F)oc12`: > 30 µM.
Under `CC1(C)CC(=O)C=C(Nc2ccc(F)cc2)C1` stands > 30 µM; under `O=C1CC(c2ccc(O)c(O)c2)Oc2cc(O)cc(O)c21` (stereo unspecified), > 30 µM; under `CC(C(=O)NCc1ccccc1)n1cc([N+](=O)[O-])cn1` (stereo unspecified), > 30 µM.
For `CCSc1nc2sc3c(c2c(=O)n1-c1ccccc1)CCN(C)C3`, the EC50 was > 30 µM.
Next, `Clc1ccc(-c2nnc(-c3ccccc3)c(N3CCSCC3)n2)cc1`: > 30 µM.
Under `CC(C(=O)NCc1ccco1)n1cc([N+](=O)[O-])cn1` (stereo unspecified) stands > 30 µM.
Under `Cc1[nH]nc2c1C(c1ccc(N(C)C)cc1)C1=C(CC(C)(C)CC1=O)N2` (stereo unspecified) stands > 30 µM.
For `CN(c1ncnc(N)c1[N+](=O)[O-])C1CCCCC1`, the EC50 was > 30 µM.
`CCOC(=O)c1cnc2c(OC)cccc2c1N1CCN(c2ccc(OC)cc2)CC1`: the EC50 was > 30 µM.
Next, `COc1ccc(-c2nn(-c3ccccc3)cc2C(=O)O)cc1`: > 30 µM; `Cn1c(=O)c2[nH]c(CCCC(=O)O)nc2n(Cc2ccccc2)c1=S`: > 30 µM.
Regarding `Cc1cc(NC(=O)CSc2nnc(C3CC3)n2Cc2ccccc2)no1`, the EC50 is > 30 µM.
`CC(OC(=O)c1nsc(Cl)c1Cl)C(=O)NCc1ccco1` (stereo unspecified): the EC50 was > 30 µM.
Turning to `COc1cccc2c1cc1c(=O)n(CC(=O)NCCCc3ccccc3)nc(C)n12`, the EC50 is > 30 µM.
Under `COc1cc(/C=C2/SC(=Nc3ccc(O)cc3)NC2=O)ccc1O` stands > 30 µM; under `O=C(CS(=O)(=O)c1ccccc1)Nc1ncc([N+](=O)[O-])s1`, > 30 µM.
Regarding `COc1cccc(/C=N/Nc2cc(Cl)nc(C)n2)c1O`, the EC50 is > 30 µM.
Next, `COC(=O)c1cn(NC(=O)c2cccnc2)c(=O)c2ccccc12`: > 30 µM; `COC(=O)C1=C(C)N(Cc2ccccc2)C(=NCc2ccc(OC)cc2)N[C@H]1c1cccc(F)c1`: > 30 µM.
Next, `O=C(CCc1ccccc1)Nc1ccc2c(c1)OCCO2`: > 30 µM; `NNC(=O)CNC(=O)c1ccc(F)cc1`: > 30 µM.
Consider `COc1ccc(-c2cc(C(F)(F)F)nc(SCCC(=O)N3CCOCC3)n2)cc1`, for which the EC50 is > 30 µM.
Next, `CCOC(=O)c1cnc2c(C)cccc2c1Nc1ccc(N2CCOCC2)cc1`: > 30 µM; `N#Cc1ccc(CSc2nnc(-c3ccncc3)o2)cc1`: > 30 µM.
Consider `O=C(c1cccs1)c1coc2ccc(O)c(CN(CCO)CCO)c12`, for which the EC50 was > 30 µM.
Next, `CCCc1cc(=O)[nH]c(SCCOc2ccc(OCC)cc2)n1`: > 30 µM.
Under `O=c1c2[nH]c3ccccc3c2ncn1C1CCCCC1` stands > 30 µM.
As to `COc1cccc(C(=O)CSc2nccn2C)c1`, the EC50 was > 30 µM.
Under `COc1ccc2nc(Cl)cc(Cl)c2c1` stands > 30 µM.
In the case of `COc1ccc(-c2nn(-c3ccccc3)cc2/C=N/O)cc1OC`, the EC50 was > 30 µM.
Under `COc1ccc(-c2nn(-c3ccccc3)cc2/C=C(\C#N)S(=O)(=O)c2ccccc2)cc1OC` stands > 30 µM.
For the compound `CCCNC(=O)c1ccc(Cl)cc1Cl`, the EC50 was > 30 µM.
Under `CN(Cc1c(C(=O)N/N=C/c2cccc(F)c2)nnn1-c1nonc1N)c1ccccc1` stands > 30 µM; under `Cc1csc(SCC(=O)Nc2ccc(Cl)cn2)n1`, > 30 µM.
On to `O=C(CN(Cc1cccs1)C(=O)CCC(=O)Nc1ccccn1)NCc1ccccc1`, for which the EC50 is > 30 µM.
Under `Cc1ccccc1-c1nc(CN2CCC(C(=O)N3CCN(c4ccccn4)CC3)CC2)c(C)o1` stands > 30 µM; under `CCc1ccc(CNC(=O)C2CCC(=O)N(CCc3ccc(Cl)cc3)C2)nc1` (stereo unspecified), > 30 µM.
Next, `Cc1csc2c(=O)n(CCO)c(=O)[nH]c12`: > 30 µM; `CNc1nc(N)c([N+](=O)[O-])c(NCC2CCCO2)n1` (stereo unspecified): > 30 µM.
As to `COCCN(CC(=O)NCc1ccc(F)cc1)C(=O)CCC(=O)Nc1ccccn1`, the EC50 was > 30 µM.
Under `Cc1ccc(-c2nn(-c3ccccc3)cc2/C=N/NS(=O)(=O)c2ccccc2)cc1` stands > 30 µM; under `CCC(=O)Nc1ccc(Nc2nc(C)c([N+](=O)[O-])c(Nc3ccc(NC(=O)CC)cc3)n2)cc1`, > 30 µM.
Under `Cc1cc(C(=O)OCCN2C(=O)c3ccccc3C2=O)c2ccccc2n1` stands > 30 µM.
For `CCOc1cc(C2c3c(n[nH]c3C)C(=O)N2c2ccc(Br)cc2)ccc1O` (stereo unspecified), the EC50 was > 30 µM.
Consider `CS(=O)(=O)N(CCc1ccccc1)CC(=O)N1CCN(c2ccccc2F)CC1`, for which the EC50 was > 30 µM.
Next, `Cc1ccc(SCC(=O)N2CC(C)OC(C)C2)cc1` (stereo unspecified): > 30 µM; `CN1CCN(c2ccccc2NC(=O)c2ccc(Br)o2)CC1`: > 30 µM.
As for `Cc1ccc2c(C)c(C(=O)Nc3nnc(C)s3)oc2c1`, the EC50 is > 30 µM.
On to `COc1cccc(C(N)=O)c1`, for which the EC50 was > 30 µM.
Next, `O=C(NCC(c1ccco1)N1CCc2ccccc21)c1c(F)cccc1F` (stereo unspecified): > 30 µM.
Under `Cc1nn(-c2ccccn2)c2c1C(c1ccsc1)C1=C(CCCC1=O)N2` (stereo unspecified) stands > 30 µM; under `COc1ccc(C(=O)O/N=C(\N)c2ccccn2)cc1`, 15.5 µM (active); under `COc1ccc2occ(C(=O)c3cccs3)c2c1`, > 30 µM.
Take `Cc1ccc(C(=O)N/N=C2\CCCc3ccccc32)c(C)c1`: the EC50 was > 30 µM.
For the compound `CSc1nc(NCCCN(C)C)c2c3c(sc2n1)CN(C)CC3`, the EC50 is > 30 µM.
Consider `CCSc1ccc2nnc(-c3cccs3)n2n1`, for which the EC50 is > 30 µM.
Next, `CC1=C(C(=O)Nc2ccccc2F)C(c2cccs2)C2=C(CCCC2=O)N1` (stereo unspecified): > 30 µM; `COc1cccc(N=Nc2c(N)[nH][nH]c2=O)c1`: > 30 µM; `COc1ccc(C(=O)O/N=C(\C)c2ccccc2)cc1`: 24 µM (active).
Regarding `CC(=O)Oc1cc(C)cc2oc(=O)cc(-c3ccccc3)c12`, the EC50 was > 30 µM.
Under `COc1ccc(N(C(=O)c2ccncc2)S(=O)(=O)c2cccc([N+](=O)[O-])c2)cc1` stands > 30 µM.
Regarding `COc1ccc(C(=O)c2sc(Nc3ccccc3)nc2N)cc1`, the EC50 was > 30 µM.
As for `CC1(C)CC2CC(C)(CN2S(=O)(=O)c2ccc(C(=O)Nc3ccc(Cl)c(S(=O)(=O)N4CCOCC4)c3)cc2)C1` (stereo unspecified), the EC50 was > 30 µM.
In the case of `CSc1nc(N)c2c3c(sc2n1)CN(C)CC3`, the EC50 is > 30 µM.
For the compound `CCCCc1cc(=O)oc2cc(C)cc(OC(C)C(=O)O)c12` (stereo unspecified), the EC50 was > 30 µM.
Under `Cc1ccc(S(=O)(=O)NCC2COc3ccccc3O2)cc1` (stereo unspecified) stands > 30 µM; under `CS(=O)(=O)N(Cc1ccccc1)c1ccc(C(=O)Nc2ccccc2Sc2ccccc2)cc1`, > 30 µM.
As for `CCN1CCc2c(sc(NC(=O)Cc3ccccc3)c2C(N)=O)C1`, the EC50 is > 30 µM.
Next, `Cc1cc(C)c(C)c(S(=O)(=O)Nc2ccccc2C(=O)NCCCn2ccnc2)c1C`: > 30 µM; `COc1cc(C2OCC3C(c4cc(OC)c(OC)c(OC)c4)OCC23)cc(OC)c1OC` (stereo unspecified): > 30 µM.
With `Cc1ccc(C(=O)O/N=C(\N)c2ccccn2)c(C)c1`, the concentration for a half-maximal effect (EC50) was 17.6 µM (active).
`COc1ccc(C(=O)OCCc2ccc(O)cc2)cc1`: the EC50 was > 30 µM.
Under `N#Cc1cccc(-c2nnc(SCc3ccccc3C#N)o2)c1` stands > 30 µM; under `CN(C)CCCNc1ccc(-c2cc(Nc3cccc(Cl)c3)ncn2)cn1`, > 30 µM; under `COc1cccc(Nc2nc(-c3ccccc3)nc3ccccc23)c1`, > 30 µM.
Next, `CCCN(CCC)CCCNc1ccc2nnc(-c3ccc(F)cc3)n2n1`: > 30 µM; `CCn1c(SCC(=O)Nc2ccc(Cl)cc2)nnc1C1CC1`: > 30 µM.
Turning to `O=C(COc1ccccc1[N+](=O)[O-])N/N=C/c1ccccn1`, the EC50 is > 30 µM.
Next, `COc1ccc(Nc2ccccc2C(=O)O)cc1`: > 30 µM; `Cn1cc(S(=O)(=O)NCc2ccc(F)cc2)c(=O)n(C)c1=O`: > 30 µM.
Under `COc1ccc(OC)c(C(O)c2coc3ccc(O)c(CN(C)C)c23)c1` (stereo unspecified) stands > 30 µM; under `COc1ccc(Cl)cc1NC(=O)CS(=O)(=O)c1cccc2nsnc12`, > 30 µM.
`CC1(C)CC(=O)C2=C(C1)Nc1ccccc1NC2c1ccc(F)cc1` (stereo unspecified): the EC50 was > 30 µM.
Under `Cc1[nH]nc2c1C(c1cccs1)C1=C(CCCC1=O)N2` (stereo unspecified) stands > 30 µM.
Regarding `COc1ccccc1Nc1nc(N(C)c2ccccc2)nc(N)c1[N+](=O)[O-]`, the EC50 was > 30 µM.
As to `COc1cccc(C2C3=C(CCCC3=O)Nc3[nH]n(-c4ccccc4)c(=O)c32)c1` (stereo unspecified), the EC50 is > 30 µM.
Next, `O=C(N/N=C/c1ccc(-c2ccc(Cl)c(C(=O)O)c2)o1)c1cc2c(ccc3ccccc32)o1`: > 30 µM.
Next, `CCn1c(SCC(=O)Nc2nccs2)nnc1C1CC1`: > 30 µM.

The values above are taken from PubChem BioAssay AID434947 (Broad Institute, 2010).
